Results: the supplement of paper PMC10849652
Of roughly 8,800 targets only a part is listed; those with a hit were picked by preference. About 0.5% of all pairs of compound and target were hits.

Tests used:
Experiment in all cases: log2 fold change, soluble protein after heating vs DMSO (PISA); higher = thermal stabilisation; K562 lysate, 10 uM; active = over 0.2 and 3.5 SD of the protein, either way, in both replicates (recomputed)
alvocidib = compound: CN1CC[C@H](c2c(O)cc(O)c3c(=O)cc(-c4ccccc4Cl)oc23)[C@H](O)C1 [alvocidib]
In short: (§1)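 Quantification was by TMTpro 16plex LC-MS/MS with equalised channel sums, applied to the supernatant after 21,000xg for 90 min. Samples were crude K562 extract at 1 mg/mL protein in PBS pH 7.4 with 1 mM MgCl2, treated with 10 μM compound for 30 min, heated for 3 min across 48°C-58°C, pooled and brought to 0.5% NP-40 at 4°C. Values are log-two fold changes in thermal stability relative to solvent controls, from duplicates.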

Tubastatin A = compound: CN1CCc2c(c3ccccc3n2Cc2ccc(C(=O)NO)cc2)C1 [Tubastatin A]
In short: as §1

[1] = compound: CNC(=O)C1=CC=CC=C1NC2=NC(=NC=C2Cl)NC3=C(C=C(C=C3)N4CCOCC4)OC
In short: as §1

defactinib = compound: CNC(=O)c1ccc(Nc2ncc(C(F)(F)F)c(NCc3nccnc3N(C)S(C)(=O)=O)n2)cc1 [defactinib]
In short: as §1

[2] = compound: CNc1nc(-c2ccc3c(N)n[nH]c3c2)cc(N2C[C@@H](C(=O)NC3CCCCC3)CC[C@H]2C)n1
In short: as §1

encorafenib = compound: COC(=O)N[C@@H](C)CNc1nccc(-c2cn(C(C)C)nc2-c2cc(Cl)cc(NS(C)(=O)=O)c2F)n1 [encorafenib]
In short: as §1

[3] = compound: COC(=O)[C@H](CCSC)NC(=O)C1=C(C=C(C=C1)NC[C@H](CS)N)C2=CC=CC=C2
In short: as §1

alisertib = compound: COc1cc(Nc2ncc3c(n2)-c2ccc(Cl)cc2C(c2c(F)cccc2OC)=NC3)ccc1C(=O)O [alisertib]
In short: as §1

[4] = compound: COc1cc2nc(-c3cc(F)ccc3O)nc(N[C@@H]3CNC[C@H]3C(C)(C)O)c2cc1OC
In short: as §1

gefitinib = compound: COc1cc2ncnc(Nc3ccc(F)c(Cl)c3)c2cc1OCCCN1CCOCC1 [gefitinib]
In short: as §1

Measured: log2 fold change

CNP (UniProt P09543)
inactive: alvocidib -0.005 | Tubastatin A -0.06 | [1] 0.011 | defactinib 0.028 | [2] -0.03 | encorafenib 0.02 | [3] -0.003 | alisertib 0.029 | [4] 0 | gefitinib -0.025

COG7 (UniProt P83436)
inactive: alvocidib 0.019 | Tubastatin A -0.114 | [1] -0.02 | defactinib 0.056 | [2] -0.047 | encorafenib 0.028 | [3] 0.035 | alisertib 0.014 | [4] 0.012 | gefitinib 0.004

DARS (UniProt P14868)
inactive: alvocidib 0.012 | Tubastatin A -0.119 | [1] -0.012 | defactinib 0.012 | [2] -0.061 | encorafenib 0.028 | [3] 0.049 | alisertib 0.038 | [4] 0.003 | gefitinib -0.014

DICER1 (UniProt Q9UPY3)
Sequence of UniProt Q9UPY3 (Q9UPY3 whole entry, looked up): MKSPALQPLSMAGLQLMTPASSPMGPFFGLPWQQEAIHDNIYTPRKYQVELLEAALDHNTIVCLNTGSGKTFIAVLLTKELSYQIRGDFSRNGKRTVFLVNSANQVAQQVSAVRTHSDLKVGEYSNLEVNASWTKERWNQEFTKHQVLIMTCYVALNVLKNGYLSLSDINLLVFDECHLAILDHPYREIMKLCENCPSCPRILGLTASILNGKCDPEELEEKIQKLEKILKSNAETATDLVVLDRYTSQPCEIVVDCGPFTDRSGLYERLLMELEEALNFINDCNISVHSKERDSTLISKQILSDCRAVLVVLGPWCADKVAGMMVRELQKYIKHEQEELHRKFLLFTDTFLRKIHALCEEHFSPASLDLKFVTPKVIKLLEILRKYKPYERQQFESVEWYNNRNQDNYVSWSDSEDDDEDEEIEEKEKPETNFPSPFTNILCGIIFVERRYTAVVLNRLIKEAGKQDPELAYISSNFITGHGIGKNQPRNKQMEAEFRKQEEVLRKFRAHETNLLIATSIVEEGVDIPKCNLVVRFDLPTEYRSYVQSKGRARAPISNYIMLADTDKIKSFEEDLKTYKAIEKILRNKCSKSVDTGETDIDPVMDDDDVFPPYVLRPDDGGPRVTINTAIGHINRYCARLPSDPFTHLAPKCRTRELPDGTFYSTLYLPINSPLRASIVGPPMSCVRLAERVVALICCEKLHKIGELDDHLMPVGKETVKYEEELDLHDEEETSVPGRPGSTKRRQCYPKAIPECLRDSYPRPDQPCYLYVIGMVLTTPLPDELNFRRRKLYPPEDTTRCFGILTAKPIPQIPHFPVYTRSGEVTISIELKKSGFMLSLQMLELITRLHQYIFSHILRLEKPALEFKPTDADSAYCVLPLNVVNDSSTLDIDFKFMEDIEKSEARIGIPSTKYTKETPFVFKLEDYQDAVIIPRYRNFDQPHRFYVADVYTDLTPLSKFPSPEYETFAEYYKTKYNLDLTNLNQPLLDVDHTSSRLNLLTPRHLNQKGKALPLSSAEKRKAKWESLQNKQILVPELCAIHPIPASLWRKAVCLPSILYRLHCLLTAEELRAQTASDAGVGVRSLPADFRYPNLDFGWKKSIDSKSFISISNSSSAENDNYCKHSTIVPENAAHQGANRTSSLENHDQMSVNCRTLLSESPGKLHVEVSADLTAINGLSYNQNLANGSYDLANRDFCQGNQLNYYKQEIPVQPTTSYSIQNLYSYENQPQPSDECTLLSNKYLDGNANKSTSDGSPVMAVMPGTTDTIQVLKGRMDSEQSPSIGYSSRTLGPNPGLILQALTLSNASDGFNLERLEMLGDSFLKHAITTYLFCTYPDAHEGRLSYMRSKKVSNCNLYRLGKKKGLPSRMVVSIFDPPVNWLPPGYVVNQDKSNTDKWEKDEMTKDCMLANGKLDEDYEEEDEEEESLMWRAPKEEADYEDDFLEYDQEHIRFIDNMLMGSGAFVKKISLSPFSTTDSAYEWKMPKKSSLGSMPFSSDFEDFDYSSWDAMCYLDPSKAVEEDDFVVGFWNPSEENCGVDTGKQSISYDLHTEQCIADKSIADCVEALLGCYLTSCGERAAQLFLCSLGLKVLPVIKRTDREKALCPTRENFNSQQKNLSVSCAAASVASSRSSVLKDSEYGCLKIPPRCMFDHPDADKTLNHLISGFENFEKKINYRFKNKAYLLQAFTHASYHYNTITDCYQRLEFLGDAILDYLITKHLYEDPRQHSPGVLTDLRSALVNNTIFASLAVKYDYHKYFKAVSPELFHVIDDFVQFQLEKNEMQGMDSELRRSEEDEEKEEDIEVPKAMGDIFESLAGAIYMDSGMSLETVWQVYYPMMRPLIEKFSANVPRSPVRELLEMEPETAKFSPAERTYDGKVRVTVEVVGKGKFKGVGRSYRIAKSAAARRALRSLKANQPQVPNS
inactive: alvocidib -0.032 | Tubastatin A -0.172 | [1] 0.112 | defactinib 0.046 | [2] -0.003 | encorafenib 0.037 | [3] 0.039 | alisertib 0.012 | [4] -0.022 | gefitinib -0.027

CMSS1 (UniProt Q9BQ75)
Sequence of UniProt Q9BQ75 (Q9BQ75 whole entry, looked up): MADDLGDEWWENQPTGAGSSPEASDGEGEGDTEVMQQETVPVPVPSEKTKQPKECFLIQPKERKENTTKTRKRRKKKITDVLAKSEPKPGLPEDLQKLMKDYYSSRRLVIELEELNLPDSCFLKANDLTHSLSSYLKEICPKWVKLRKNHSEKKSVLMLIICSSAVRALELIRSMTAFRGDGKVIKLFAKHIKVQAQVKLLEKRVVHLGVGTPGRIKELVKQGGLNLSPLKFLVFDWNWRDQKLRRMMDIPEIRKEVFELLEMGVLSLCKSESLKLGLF
inactive: alvocidib 0.013 | Tubastatin A -0.036 | [1] -0.02 | defactinib -0.009 | [2] -0.032 | encorafenib 0.015 | [3] 0.024 | alisertib 0.02 | [4] 0.004 | gefitinib 0.025

DFFB (UniProt O76075)
Sequence of UniProt O76075 (O76075 whole entry, looked up): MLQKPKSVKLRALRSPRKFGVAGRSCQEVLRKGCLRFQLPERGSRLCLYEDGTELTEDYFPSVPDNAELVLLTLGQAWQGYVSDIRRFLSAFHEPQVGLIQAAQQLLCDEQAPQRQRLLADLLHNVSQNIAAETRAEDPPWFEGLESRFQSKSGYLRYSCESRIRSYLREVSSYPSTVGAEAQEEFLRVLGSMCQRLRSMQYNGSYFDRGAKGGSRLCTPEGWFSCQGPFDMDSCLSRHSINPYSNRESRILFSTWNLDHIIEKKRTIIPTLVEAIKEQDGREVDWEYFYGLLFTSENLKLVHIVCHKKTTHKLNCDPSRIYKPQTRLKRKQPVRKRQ
active: gefitinib 0.231
inactive: alvocidib -0.042 | Tubastatin A -0.007 | [1] -0.022 | defactinib -0.033 | [2] -0.022 | encorafenib -0.012 | [3] 0.015 | alisertib -0.006 | [4] 0.011

CIAO2A (UniProt Q9H5X1)
inactive: alvocidib 0.034 | Tubastatin A 0.04 | [1] 0 | defactinib -0.002 | [2] 0.109 | encorafenib 0.026 | [3] -0.052 | alisertib 0.089 | [4] 0.009 | gefitinib 0.088

DNAJC24 (UniProt Q6P3W2)
inactive: alvocidib 0.079 | Tubastatin A 0.001 | [1] -0.017 | defactinib 0.009 | [2] -0.088 | encorafenib 0.037 | [3] -0.027 | alisertib -0.017 | [4] -0.006 | gefitinib -0.038

CIB1 (UniProt Q99828)
Sequence of UniProt Q99828 (Q99828 whole entry, looked up): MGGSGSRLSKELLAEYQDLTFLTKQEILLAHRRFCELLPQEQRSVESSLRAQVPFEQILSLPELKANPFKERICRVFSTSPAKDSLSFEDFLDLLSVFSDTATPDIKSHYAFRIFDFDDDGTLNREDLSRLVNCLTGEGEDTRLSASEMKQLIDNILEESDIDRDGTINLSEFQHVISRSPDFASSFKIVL
inactive: alvocidib -0.003 | Tubastatin A -0.037 | [1] 0.01 | defactinib 0.038 | [2] 0.041 | encorafenib -0.001 | [3] -0.215 | alisertib -0.031 | [4] 0.072 | gefitinib -0.124

CTNND1 isoform 3 (UniProt O60716)
inactive: alvocidib -0.02 | Tubastatin A -0.159 | [1] 0.019 | defactinib 0.045 | [2] -0.04 | encorafenib 0.013 | [3] 0.174 | alisertib 0.026 | [4] 0.006 | gefitinib -0.023

CMTM3 (UniProt Q96MX0)
inactive: alvocidib -0.007 | Tubastatin A -0.231 | [1] 0.04 | defactinib -0.022 | [2] 0.061 | encorafenib -0.011 | [3] 0.064 | alisertib -0.099 | [4] -0.036 | gefitinib -0.123

COG5 isoform 2 (UniProt Q9UP83)
inactive: alvocidib 0.02 | Tubastatin A -0.051 | [1] 0.04 | defactinib -0.005 | [2] -0.015 | encorafenib -0.025 | [3] -0.037 | alisertib -0.012 | [4] -0.053 | gefitinib 0.027

DNAJC5 (UniProt Q9H3Z4)
inactive: alvocidib -0.216 | Tubastatin A 0.062 | [1] 0.019 | defactinib 0.011 | [2] 0.054 | encorafenib 0.016 | [3] -0.057 | alisertib -0.119 | [4] 0.019 | gefitinib -0.039

DNAJC3 (UniProt Q13217)
inactive: alvocidib 0.004 | Tubastatin A 0.073 | [1] 0.005 | defactinib 0.021 | [2] -0.029 | encorafenib 0.044 | [3] 0.011 | alisertib 0 | [4] 0.005 | gefitinib 0.026

DGCR8 (UniProt Q8WYQ5)
inactive: alvocidib 0.009 | Tubastatin A -0.115 | [1] -0.009 | defactinib -0.046 | [2] 0.042 | encorafenib 0.018 | [3] 0.081 | alisertib 0.022 | [4] 0.027 | gefitinib -0.034

CNOT2 (UniProt Q9NZN8)
inactive: alvocidib -0.003 | Tubastatin A -0.046 | [1] -0.002 | defactinib 0.001 | [2] -0.027 | encorafenib -0.002 | [3] 0.013 | alisertib -0.025 | [4] 0.008 | gefitinib 0.011

CHORDC1 (UniProt Q9UHD1)
Sequence of UniProt Q9UHD1 (Q9UHD1 whole entry, looked up): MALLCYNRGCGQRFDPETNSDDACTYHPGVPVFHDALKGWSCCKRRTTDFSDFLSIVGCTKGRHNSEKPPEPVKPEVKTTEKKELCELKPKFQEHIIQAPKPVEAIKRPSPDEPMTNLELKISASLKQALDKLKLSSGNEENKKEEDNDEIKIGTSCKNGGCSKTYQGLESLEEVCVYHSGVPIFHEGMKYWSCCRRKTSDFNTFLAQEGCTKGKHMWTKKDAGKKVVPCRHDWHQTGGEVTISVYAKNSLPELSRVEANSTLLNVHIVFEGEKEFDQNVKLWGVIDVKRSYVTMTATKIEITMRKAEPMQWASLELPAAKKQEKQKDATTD
inactive: alvocidib 0.033 | Tubastatin A 0.004 | [1] 0.007 | defactinib 0 | [2] -0.002 | encorafenib -0.029 | [3] -0.018 | alisertib -0.012 | [4] -0.008 | gefitinib -0.026

DNAH10 (UniProt Q8IVF4)
inactive: alvocidib -0.248 | Tubastatin A 0.056 | [1] -0.086 | defactinib -0.074 | [2] 0.246 | encorafenib -0.04 | [3] -0.001 | alisertib 0.027 | [4] 0.046 | gefitinib 0.043

DOCK7 (UniProt Q96N67)
inactive: alvocidib 0.007 | Tubastatin A -0.238 | [1] 0.006 | defactinib -0.014 | [2] -0.035 | encorafenib 0.006 | [3] 0.038 | alisertib 0.032 | [4] 0.026 | gefitinib 0.017

DENND6A (UniProt Q8IWF6)
inactive: alvocidib -0.009 | Tubastatin A -0.072 | [1] -0.006 | defactinib 0.007 | [2] 0.103 | encorafenib 0.007 | [3] -0.134 | alisertib 0.059 | [4] -0.024 | gefitinib 0.047

DOK1 (UniProt Q99704)
Sequence of UniProt Q99704 (Q99704 whole entry, looked up): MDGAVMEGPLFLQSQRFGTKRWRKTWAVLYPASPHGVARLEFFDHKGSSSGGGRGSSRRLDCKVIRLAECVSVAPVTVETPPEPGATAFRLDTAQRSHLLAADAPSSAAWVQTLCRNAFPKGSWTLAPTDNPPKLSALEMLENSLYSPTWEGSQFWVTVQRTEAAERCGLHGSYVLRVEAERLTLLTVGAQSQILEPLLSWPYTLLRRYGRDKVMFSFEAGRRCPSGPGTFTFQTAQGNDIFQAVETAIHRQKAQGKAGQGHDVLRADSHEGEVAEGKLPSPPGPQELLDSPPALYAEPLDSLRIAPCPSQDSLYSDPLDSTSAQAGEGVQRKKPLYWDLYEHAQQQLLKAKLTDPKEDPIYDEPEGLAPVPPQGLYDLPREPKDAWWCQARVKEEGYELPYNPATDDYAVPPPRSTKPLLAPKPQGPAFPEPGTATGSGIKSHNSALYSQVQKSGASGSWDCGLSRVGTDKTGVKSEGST
inactive: alvocidib -0.02 | Tubastatin A -0.135 | [1] 0.059 | defactinib 0.059 | [2] -0.005 | encorafenib -0.007 | [3] 0.044 | alisertib 0.082 | [4] 0.071 | gefitinib -0.102

DDB2 (UniProt Q92466)
active: defactinib 0.262
inactive: alvocidib 0 | Tubastatin A 0.06 | [1] 0.041 | [2] 0.069 | encorafenib 0.079 | [3] -0.065 | alisertib 0.045 | [4] 0.055 | gefitinib -0.131

CNK3/IPCEF1 isoform 2 (UniProt G9CGD6)
inactive: alvocidib -0.483 | Tubastatin A -0.048 | [1] -0.012 | defactinib -0.082 | [2] -0.007 | encorafenib 0.041 | [3] -0.062

DDX4 (UniProt Q9NQI0)
Sequence of UniProt Q9NQI0 (Q9NQI0 whole entry, looked up): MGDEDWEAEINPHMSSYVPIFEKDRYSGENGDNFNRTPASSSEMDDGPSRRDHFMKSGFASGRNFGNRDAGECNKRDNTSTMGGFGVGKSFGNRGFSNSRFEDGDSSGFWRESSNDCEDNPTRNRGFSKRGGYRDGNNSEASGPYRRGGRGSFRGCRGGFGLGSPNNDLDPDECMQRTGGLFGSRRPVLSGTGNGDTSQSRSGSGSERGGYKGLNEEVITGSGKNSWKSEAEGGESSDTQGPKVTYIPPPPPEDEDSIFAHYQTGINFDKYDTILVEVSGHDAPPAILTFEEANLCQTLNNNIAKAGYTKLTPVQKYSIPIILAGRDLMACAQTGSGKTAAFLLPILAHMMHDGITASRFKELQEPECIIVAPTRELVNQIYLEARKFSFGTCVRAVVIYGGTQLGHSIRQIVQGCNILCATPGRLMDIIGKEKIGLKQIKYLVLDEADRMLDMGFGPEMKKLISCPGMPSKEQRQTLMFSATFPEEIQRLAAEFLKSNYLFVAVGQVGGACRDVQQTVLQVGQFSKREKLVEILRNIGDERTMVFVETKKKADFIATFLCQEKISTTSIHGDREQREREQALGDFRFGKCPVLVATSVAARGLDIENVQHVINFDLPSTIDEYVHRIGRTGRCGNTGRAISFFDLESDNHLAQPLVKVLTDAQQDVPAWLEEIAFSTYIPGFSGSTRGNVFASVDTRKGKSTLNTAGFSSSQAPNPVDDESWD
inactive: alvocidib -0.234 | Tubastatin A -0.173 | [1] -0.05 | defactinib -0.058 | [2] -0.116 | encorafenib -0.047 | [3] -0.02 | alisertib 0.032 | [4] -0.007 | gefitinib 0.021

COPZ1 isoform 4 (UniProt P61923)
inactive: alvocidib 0.084 | Tubastatin A 0.055 | [1] 0.081 | defactinib 0.166 | [2] -0.093 | encorafenib -0.011 | [3] -0.049 | alisertib 0.045 | [4] -0.077 | gefitinib -0.142

CTPS2 (UniProt Q9NRF8)
Sequence of UniProt Q9NRF8 (Q9NRF8 whole entry, looked up): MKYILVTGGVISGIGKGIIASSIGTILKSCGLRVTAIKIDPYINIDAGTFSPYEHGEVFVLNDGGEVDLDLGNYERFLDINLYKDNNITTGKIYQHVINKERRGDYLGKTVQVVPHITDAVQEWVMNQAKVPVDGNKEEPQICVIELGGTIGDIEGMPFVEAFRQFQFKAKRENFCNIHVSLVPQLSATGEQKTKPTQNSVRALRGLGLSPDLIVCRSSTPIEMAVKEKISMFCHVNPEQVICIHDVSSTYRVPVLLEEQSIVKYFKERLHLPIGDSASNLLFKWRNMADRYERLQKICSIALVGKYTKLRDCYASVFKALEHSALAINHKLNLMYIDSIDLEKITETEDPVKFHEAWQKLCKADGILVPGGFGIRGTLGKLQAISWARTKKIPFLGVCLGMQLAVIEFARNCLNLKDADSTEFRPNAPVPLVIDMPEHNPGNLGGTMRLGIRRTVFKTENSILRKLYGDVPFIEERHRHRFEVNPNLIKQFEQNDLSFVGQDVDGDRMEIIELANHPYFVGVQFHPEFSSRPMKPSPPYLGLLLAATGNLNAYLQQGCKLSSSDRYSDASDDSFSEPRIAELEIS
inactive: alvocidib -0.01 | Tubastatin A 0.015 | [1] -0.009 | defactinib 0.01 | [2] -0.006 | encorafenib 0.01 | [3] -0.043 | alisertib -0.017 | [4] 0.011 | gefitinib 0.011

CHUK (UniProt O15111)
inactive: alvocidib 0.029 | Tubastatin A -0.203 | [1] 0.077 | defactinib 0.089 | [2] -0.039 | encorafenib -0.021 | [3] 0.121 | alisertib 0.018 | [4] 0.052 | gefitinib -0.06

CKS1B (UniProt P61024)
inactive: alvocidib 0.117 | Tubastatin A -0.001 | [1] 0.032 | defactinib 0.075 | [2] -0.055 | encorafenib 0.04 | [3] -0.014 | alisertib -0.031 | [4] -0.024 | gefitinib 0.071

COX20 isoform 2 (UniProt Q5RI15)
Sequence of UniProt Q5RI15 (Q5RI15 whole entry, looked up): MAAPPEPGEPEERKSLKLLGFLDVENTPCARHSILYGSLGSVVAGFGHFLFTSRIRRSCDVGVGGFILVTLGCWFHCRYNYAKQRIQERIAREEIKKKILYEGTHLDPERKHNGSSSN
inactive: alvocidib 0.102 | Tubastatin A -0.012 | [1] 0.01 | defactinib -0.007 | [2] 0.06 | encorafenib -0.103 | [3] 0.022 | alisertib 0.001 | [4] -0.033 | gefitinib -0.009

CNOT4 isoform 6 (UniProt O95628)
inactive: alvocidib 0.015 | Tubastatin A -0.011 | [1] -0.009 | defactinib 0.001 | [2] -0.069 | encorafenib 0.076 | [3] -0.051 | alisertib -0.003 | [4] -0.041 | gefitinib -0.007
